This is part of a sample that, as a whole, favours compounds with a hit. Of some 83,000 tested, about 20% had one in any assay.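 How to read the values: 0–100, growth inhibition (40 = 60% inhibited); 0, no net growth; -100 to 0, cell death (-40 = 40% of starting cells died; -100 = all dead).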 Unmarked numbers belong to inactive results. Active and inactive are the calls of the source. How the source made its calls: active means growth percent below 10; inactive means the rest.
Experiments:
Assay in all cases: NCI-60 one-dose screen, 48 h (100 = growth as untreated, 0 = no growth, -100 = all killed)
Settings in all cases: 10 µM unless noted
SR leukemia = test system: SR leukemia
RPMI-8226 leukemia = test system: RPMI-8226 leukemia
OVCAR-8 ovarian = test system: OVCAR-8 ovarian
OVCAR-5 ovarian = test system: OVCAR-5 ovarian
OVCAR-4 ovarian = test system: OVCAR-4 ovarian
IGROV1 ovarian = test system: IGROV1 ovarian
OVCAR-3 ovarian = test system: OVCAR-3 ovarian
HS 578T breast = test system: HS 578T breast
NCI/ADR-RES ovarian = test system: NCI/ADR-RES ovarian
SK-OV-3 ovarian = test system: SK-OV-3 ovarian

SMILES	growth (SR leukemia)	growth (RPMI-8226 leukemia)	growth (OVCAR-8 ovarian)	growth (OVCAR-5 ovarian)	growth (OVCAR-4 ovarian)	growth (IGROV1 ovarian)	growth (OVCAR-3 ovarian)	growth (HS 578T breast)	growth (NCI/ADR-RES ovarian)	growth (SK-OV-3 ovarian)
O=C(Cc1ccc(/C=C/C(=O)c2ncc[nH]2)cc1)Nc1ccc(C(F)(F)F)cc1	0.627% (active)	-38.2% (active)	-2.81% (active)	78.9%	51.1%	23.7%	1.88% (active)	36.1%	60.3%	–
CCOC(=O)C1CC(=O)c2cc(OC)c(OC)cc2C1 (centres undefined)	89.6%	82.3%	103%	101%	96.8%	–	110%	112%	98.5%	–
c1ccc(CCSc2ncnc3nc[nH]c23)cc1	52.8%	82.1%	66.9%	114%	84.8%	–	116%	100%	99.2%	–
Cc1ccc(O)c(C(=O)O)c1	101%	103%	112%	108%	122%	95.3%	–	108%	111%	–
O=C1Nc2ccccc2/C1=N/c1nc(-c2ccc(Cl)cc2)cs1	60.1%	39.3%	54.6%	98.9%	67.7%	66.7%	64.9%	71.6%	88.9%	–
CC(=O)OC1CCC2(C)C(CCC3C4CC=C(C(C)=O)C4(C)OC(=O)CC32)C1 (centres undefined)	-48.4% (active)	-31.7% (active)	-20.4% (active)	75.1%	–	61.5%	-36.2% (active)	75.1%	37.5%	109%
COc1ccc(C(O)c2cc3c(N)c(C(=O)Nc4ccccc4)sc3nc2C)cc1 (centres undefined)	-15.3% (active)	5.81% (active)	8.92% (active)	27.1%	42.6%	12.6%	-16.7% (active)	3.96% (active)	13.7%	–
COc1cccc(CCC(=O)c2cc3c(N)c(C(=O)Nc4cccc(Cl)c4C)sc3nc2C)c1	9.08% (active)	7.83% (active)	24.1%	28.3%	36.9%	24.4%	-8.82% (active)	2.96% (active)	10.7%	–
COc1ccc(NS(=O)(=O)c2ccc(C)cc2)c([N+](=O)[O-])c1	100%	96.7%	104%	106%	115%	102%	106%	95.7%	95.9%	–
CC(C)Sc1nc(NN)c(C#N)c(-c2ccccc2)n1	109%	100%	96.6%	92.8%	94.5%	86.3%	100%	93.6%	99.8%	–
COc1ccc(/C(=C\c2ccccc2)C(=O)O)cc1OC	108%	102%	105%	87.5%	103%	96%	–	97%	93.8%	–
N#Cc1c(NC(=O)c2cccc(Br)c2)sc2c1CCCC2	31.9%	77.8%	81.9%	90.5%	75.1%	67.4%	95%	80.7%	76.8%	–
CC1(C)NCCC[C@]2(C)[C@H]3CC=C4[C@@H]5C[C@@](C)(CO)CC[C@]5(C)CC[C@@]4(C)[C@]3(C)CC[C@@H]12	-1.3% (active)	20.1%	83.4%	83.3%	60.8%	56.7%	72.4%	52.7%	74.2%	–
COc1c(Cl)cc(Cl)c2ccc(C=C3C(=O)NC(=S)NC3=O)nc12	99%	105%	109%	109%	109%	108%	–	102%	100%	–
C=CCn1c(SCC(=O)Nc2ccc(C(=O)/C=C/c3cc(OC)c(OC)c(OC)c3)cc2)nnc1-c1cc(OC)c(OC)c(OC)c1	-5.4% (active)	-32.3% (active)	28.4%	95%	55.2%	22.2%	-21% (active)	69%	73%	–
COc1cc(-c2nc3occn3c2-c2ccnc(NCCNS(=O)(=O)c3ccc(Cl)cc3)n2)ccc1F	71.9%	48.8%	85.4%	118%	78.6%	64.6%	114%	77.8%	82.2%	–
O=C(Nc1cccc(Cl)c1)c1cc(Cl)ccc1O	12.3%	-20.9% (active)	9.51% (active)	12.3%	27.4%	17.5%	13.5%	-7.76% (active)	2.78% (active)	–
CN1C2CCC1CN(c1cnc(C(=O)Nc3cc(F)cc4cccnc34)cn1)C2	22.4%	44.5%	54.4%	70.3%	8.7% (active)	6.34% (active)	20.4%	54.6%	42.1%	–
OC1(c2ccc(Cl)c(C(F)(F)F)c2)CCN(CCCC(c2ccc(F)cc2)c2ccc(F)cc2)CC1	-44.2% (active)	-22% (active)	-71.7% (active)	-46.9% (active)	-10.8% (active)	-57.2% (active)	-99.9% (active)	-47% (active)	-59.8% (active)	–
COc1ccccc1OCC(=O)N1CCCCCC1	95.1%	101%	97.2%	94.8%	–	104%	116%	107%	103%	109%
O=C(O)CNC(=O)CN1C(=O)c2ccccc2C1=O	102%	101%	–	101%	115%	107%	116%	113%	104%	90.7%
COc1cc(C(=O)c2cnc(-c3ccc4cc[nH]c4c3)[nH]2)cc(OC)c1OC	6.26% (active)	-0.63% (active)	–	32.2%	39.3%	26.3%	-34.2% (active)	20.6%	8.52% (active)	23.5%
O=C(Nc1ccc2ncnc(Nc3ccc(Oc4cccc(F)c4)c(Cl)c3)c2c1)c1ccc(CNCCO)cc1	5.98% (active)	6.61% (active)	–	78.1%	7.6% (active)	9.12% (active)	45.7%	51.3%	76.9%	29.5%
C=C(C)[C@@H]1CC[C@]2(C(=O)O)CC[C@]3(C)[C@H](CC[C@@H]4[C@@]5(C)C[C@@H](CC#Cc6ccc(Br)cc6)C(=O)C(C)(C)[C@@H]5CC[C@]43C)[C@@H]12	55.2%	33.4%	–	73.8%	30.3%	58.6%	51.4%	59%	76.4%	50.5%
CC(=O)CCSc1ccc(OC(C)=O)cc1	90.1%	92.8%	–	111%	107%	114%	104%	106%	106%	101%
CCCCOc1ccc(/C=N/Nc2cc(C)nc3ccc(Cl)cc23)cc1	-20.8% (active)	-31.6% (active)	–	88.9%	5.29% (active)	-71.6% (active)	-76.7% (active)	47.7%	58.7%	79.5%
COc1cc2c(cc1[N+](=O)[O-])-c1ccc([N+](=O)[O-])cc1/C2=N\O	62%	84%	–	102%	79.6%	97.3%	104%	89%	77.1%	96.4%
Cc1cccc(Oc2ccc(Nc3ncnc4ccc(NC(=O)CNCCO)cc34)cc2Cl)c1	5.67% (active)	71.7%	–	78.8%	67.7%	9.02% (active)	49.7%	83.5%	76.1%	10.8%
COc1ccc(/C=C/C(=O)c2ccc(OC)c(OC)c2)cc1O	18.6%	65.2%	28.5%	97.5%	–	74.5%	18.8%	92.6%	5.7% (active)	–
COc1ccc2c(Nc3ccc(NS(C)(=O)=O)cc3)c3ccccc3nc2c1	-11.6% (active)	1.1% (active)	–	4.43% (active)	11.8%	3.52% (active)	-22.3% (active)	-17.1% (active)	32.7%	20.5%

— PubChem BioAssay (NCI)
